Inconclusive results are not listed. Activity calls are given as the source filed them. The call rests on the fitted dose curve; in most records, active means well fitted curve in the direction sought with a large enough effect; inconclusive means small, poorly fitted or top-dose-only effect, or another doubt; inactive means no such curve, though single readings can be large or run the other way.

Data on 40 compounds can be found in PubChem BioAssay AID2620 (National Center for Advancing Translational Sciences (NCATS), 2010).

Chain of Pyruvate kinase PKM (Homo sapiens) (P14618 whole entry, looked up, canonical isoform): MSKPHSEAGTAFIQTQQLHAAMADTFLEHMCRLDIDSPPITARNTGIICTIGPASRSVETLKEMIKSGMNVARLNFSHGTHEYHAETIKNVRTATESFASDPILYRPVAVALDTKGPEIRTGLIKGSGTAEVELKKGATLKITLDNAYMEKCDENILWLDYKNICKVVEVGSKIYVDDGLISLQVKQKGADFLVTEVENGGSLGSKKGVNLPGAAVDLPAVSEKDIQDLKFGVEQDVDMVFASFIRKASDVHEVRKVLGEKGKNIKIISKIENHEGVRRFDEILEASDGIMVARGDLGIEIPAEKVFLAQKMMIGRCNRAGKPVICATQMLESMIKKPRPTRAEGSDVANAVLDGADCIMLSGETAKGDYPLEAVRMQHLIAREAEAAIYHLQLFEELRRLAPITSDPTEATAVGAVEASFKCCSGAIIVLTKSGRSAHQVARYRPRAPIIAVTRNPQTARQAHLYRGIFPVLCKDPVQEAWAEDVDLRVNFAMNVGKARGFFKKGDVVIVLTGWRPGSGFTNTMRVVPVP

This test has as its target Pyruvate kinase PKM (Homo sapiens) (UniProt P14618). In words: Secondary LDH Assay for Activators of Human Pyruvate Kinase M1 Isoform: for Probe SAR. As to conditions: purified hPK-M1, LDH-coupled NADH fluorescence kinetic; series mostly up to 58.2 µM. The text has this:
NIH Chemical Genomics Center [NCGC]
Matthew G. Vander Heiden, M.D., Ph.D. [Harvard Medical School, 77 Avenue Louis Pasteur, Boston, MA 02115]
Human pyruvate kinase […] (hPK-M1)enzyme was supplied as a highly purified (>95% pure) preparation from Harvard Medical School and a secondary assay was used to evaluate compounds. This assay couples the formation of pyruvate from […] using lactate dehydrogenase (LDH) and NADH. The depletion of NADH is followed in a fluorescent-based kinetic assay that follows the formation of pyruvate to lactate, as catalyzed LDH. Pyruvate kinase substrates, PEP and ADP, were present in the assay at 0.1 mM and 4 mM respectively. In this kinetic assay initial rates were determined by following the fluorescence of NADH depletion.
NCGC Assay Protocol Summary:
Three uL of substrate mix (final concentration, 50 mM Tris-Cl pH 8.0, 200 mM KCl, 15 mM MgCl2, 0.1 mM PEP, 4.0 mM ADP, and 0.2 mM NADH) was dispensed into black-solid 1536 well plates. 23 nL of compounds were delivered by a pin tool and 1 uL of enzyme mix (final concentrations, 10 nM hPK-M1 and 1 uM of LDH) was added. Plates were immediately placed in ViewLux (Perkin Elmer) and NADH fluorescence was determined at 30 second exposure intervals for between 3 and 6 minutes. Data were normalized to the uninhibited controls.
Take `Cc1ccc(NS(=O)(=O)c2ccc3c(c2)CCC(=O)N3)cc1`: the compound was classed as inactive. In the case of `Cc1ccc(NS(=O)(=O)c2ccc3c(c2)CCCC(=O)N3)cc1C` it was “inactive”; in that of `CSc1cc2c(s1)c1cnn(Cc3cccc(N)c3)c(=O)c1n2C`, “inactive”. As for `Cc1nc(-c2ccc(S(=O)(=O)Nc3ccc(C)c(C)c3)s2)cs1`, the entry is “inactive”; as for `Cc1ccc(OC2=NS(=O)(=O)c3ccccc32)cc1`, “inactive”; as for `Cc1ccc2nc(-c3ccc(C)o3)c(Nc3ccc(F)cc3)n2c1`, “inactive”. As for `O=C1c2ccccc2C(=O)N1c1cccnc1`, the entry is “inactive”. Regarding `COc1cccc(N2C(=O)c3ccccc3C2=O)n1`, the compound was called inactive. In the case of `Cc1ccc(NS(=O)(=O)c2cc3c(cc2N2CCC2)NC(=O)CC3)cc1C` it was “inactive”; in that of `Cc1ccc(NS(=O)(=O)c2cc3c(cc2/C=C/c2ccccc2)NC(=O)CO3)cc1C`, “inactive”. As for `Cc1ccccc1OC1=NS(=O)(=O)c2ccccc21`, the entry is “inactive”; as for `Cc1ccc(NS(=O)(=O)c2ccc3c(c2)CCC(=O)N3)cc1Cl`, “inactive”. With `Cc1ccc(NS(=O)(=O)c2ccc3c(c2)N(C)CCO3)cc1C`, the compound was classed as inactive.

`Cc1ccc(NS(=O)(=O)c2ccc(F)cc2)cc1C`: the call was inactive. As for `Cc1ccc(-c2nc3ccc(Cl)cn3c2Nc2ccccc2)o1`, the entry is “inactive”. As for `Cc1ccc2nc(-c3cccs3)c(Nc3ccccc3)n2c1`, the entry is “inactive”; as for `Cc1ccc(NS(=O)(=O)c2cc3c(cc2N(C)C)NC(=O)CC3)cc1C`, “inactive”; as for `COc1ccc(S(=O)(=O)Nc2ccc(C)c(C)c2)cc1`, “inactive”.

Consider `O=C1CCc2cc(S(=O)(=O)Nc3ccccc3Cl)ccc2N1`, for which the result was inactive.

Consider `Cc1ccc(-c2nc3cnccn3c2Nc2ccc(C(C)C)cc2)o1`, for which the call was inactive. As for `O=S(=O)(c1ccc2c(c1)OCCO2)N1CCN(S(=O)(=O)c2c(F)cccc2F)CC1`, the entry is “inactive”; as for `O=C1c2ccccc2C(=O)N1c1cccc2ncccc12`, “inactive”.

For the compound `Cc1cc2c(s1)c1cnn(Cc3ccccc3F)c(=O)c1n2C`, the compound was called inactive. As for `O=C1CCc2cc(S(=O)(=O)Nc3ccccn3)ccc2N1`, the entry is “inactive”. As for `O=C1CCc2cc(S(=O)(=O)Nc3ccc4c(c3)OCCO4)ccc2N1`, the entry is “inactive”; as for `O=S1(=O)N=C(Oc2ccccc2)c2ccccc21`, “inactive”; as for `COc1ccc(Nc2c(-c3ccc(C)o3)nc3ccccn23)cc1`, “inactive”. For the compound `Cc1ccc(NS(=O)(=O)c2ccc3c(c2)CCC(=O)N3)cc1F`, the call was inactive. Regarding `Cc1ccc(NS(=O)(=O)c2cc3c(cc2-c2ccsc2)NC(=O)CO3)cc1C`, the compound was classed as inactive. Take `O=C1c2ccccc2C(=O)N1c1cc(=O)c2ccccc2[nH]1`: the result was inactive. In the case of `O=C1CCc2cc(S(=O)(=O)Nc3ccc(Cl)c(Cl)c3)ccc2N1`, the compound was classed as inactive. In the case of `Cc1ccc(NS(=O)(=O)c2ccc(-c3ccccc3)cc2)cc1C` it was “inactive”. For the compound `COc1cc(N2C(=O)c3ccccc3C2=O)c2ncccc2c1`, the result was inactive. On to `O=C1c2ccccc2C(=O)N1c1cccc2cccnc12`, for which the call was inactive.

`Cc1ccc(Nc2c(-c3ccsc3)nc3cccc(C)n23)cc1`: the outcome was inactive. Turning to `Cc1ccc(Cl)cc1NS(=O)(=O)c1cc2c(cc1F)NC(=O)CC2`, the result was inactive. On to `O=C1CCc2cc([S+](=O)([O-])NC3CCOCC3)ccc2N1`, for which the call was inactive. In the case of `Cc1ccc(NS(=O)(=O)c2ccc3[nH]c(=O)[nH]c3c2)cc1C` it was “inactive”. Consider `Cc1ccc(NC(=O)c2ccc3c(c2)CCC(=O)N3)cc1C`, for which the call was inactive.

In the case of `Cc1ccc(NS(=O)(=O)c2cc3c(cc2Cl)NC(=O)CO3)cc1C`, the compound was called inactive.
